Source: PubChem BioAssay
NALP1 yeast inh = NALP1 inflammasome inhibitors in reconstituted yeast, colorimetric, S. cerevisiae, triplicate retest; S. cerevisiae NALP1/ASC/caspase-1 growth, X-gal OD620, 72 h; inhibition, % at 10 µM; 280,000 compounds, 0.61% hits; AID 2071, 2009; in the data active = inhibition mostly above about 24%, no sharp cut-off; inactive = mostly below about 32%
tim10-1 inh = growth inhibitors of tim10-1 mutant yeast, primary screen, luminescence, uHTS. S. cerevisiae tim10-1 ts strain growth, BacTiter-Glo, 24 h. inhibition, % at 20 µM. AID 463190, 2010. 330,000 compounds, 2.2% hits;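 active = inhibition of at least 40%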;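 note: mutant grown at 25 °C; 0% = DMSO wells with yeast and 100% = wells holding no yeast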
NALP3 yeast inh = NALP3 inflammasome inhibitors in reconstituted yeast, primary screen, luminescence, uHTS; Yeast reconstituted NLRP3/ASC/caspase-1, beta-gal luminescence, 24 h; inhibition, % at 10 µM; 330,000 compounds, 0.39% hits; AID 2825, 2010;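 active = inhibition of 50% or more; inactive = inhibition below 50%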;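 note: plate controls were induced DMSO wells for no effect and uninduced yeast grown without galactose for full effect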
tim23-1 inh = growth inhibitors of tim23-1 mutant yeast, primary screen, luminescence, uHTS; S. cerevisiae tim23-1 growth, BacTiter-Glo luminescence, 24 h; inhibition, % at 20 µM; 330,000 compounds, 1.3% hits;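 active = growth inhibition of the mutant yeast at or above 50%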;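 note: temperature-sensitive mutant grown at 25 °C; plate controls were DMSO-treated mutant yeast for no effect and medium wells lacking yeast for full effect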
TIM10 inh = growth inhibitors of isogenic TIM10 control yeast, primary screen, counter-screen for tim10-1 yeast inhibitor project, luminescence, uHTS; S. cerevisiae TIM10 strain growth, BacTiter-Glo luminescence, 24 h; inhibition, % at 10 µM; 330,000 compounds, 1.4% hits;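 active = inhibition of 40% or more at the single tested concentration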;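 note: wild-type TIM10 isogenic control strain grown at permissive 25 °C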
V-ATPase pH = regulators of yeast V-ATPase proton pumping, primary screen, pHLuorin cytosolic pH fluorescence | S. cerevisiae | 350,000 compounds, 0.37% hits | response, % at 10 µM; in the data active = response mostly above about 7.3%, no sharp cut-off; inactive = mostly below about 5.4%; note: actives read high
Numbers without * were called inactive; · = no result given. The list is not random: actives were taken first. Their share in the collection is about 4.2%.

SMILES	NALP1 yeast inh	tim10-1 inh	NALP3 yeast inh	tim23-1 inh	TIM10 inh	V-ATPase pH
CC1CCCC(NC(=O)NC(=O)CCl)C1C (stereo unspecified)	28	32	-23	47	37	·
O=[N+]([O-])c1ccc2nc(CCCc3nc4ccc([N+](=O)[O-])cc4[nH]3)[nH]c2c1	32*	-15	7	-1	3	2
Nc1nc(SCC(=O)Nc2ccc([N+](=O)[O-])cc2)[nH]c(=O)c1NC(=O)c1ccc(Br)cc1	27*	3	15	-14	-8	0
COc1ccc(S(=O)(=O)N2CCN(C(=O)c3ccc(NC(C)=O)cc3)CC2)cc1	·	5	6	12	7	-2
CCc1cc2c(=O)c(-c3nc(C)cs3)coc2cc1O	·	5	21	-5	10	-3
O=C1CC(N2CCC(c3nc4ccccc4[nH]3)CC2)C(=O)N1c1ccccc1F (stereo unspecified)	32*	17	-5	17	19	2
CCN(CC)S(=O)(=O)c1ccc2c(c1)c(=O)c(C(=O)NCc1cccs1)cn2C	20	·	·	·	·	3
CC1(C)CC(=O)c2cn3nc(C(F)(F)F)nc3nc2C1	43*	19	-1	22	15	-1
CCN(CC)CCCC(C)Nc1nccc2cccc(Cl)c12 (stereo unspecified)	·	·	·	·	·	-4
C1CCC(OCCN2CCN(CCOC3CCCCC3)CC2)CC1	39*	-15	30	-22	-6	-3
COC(=O)CSc1nc2ccccc2o1	6	-13	13	18	-3	-4
C=CCOC(=O)C1=C(C)Nc2[nH]c(=O)[nH]c(=O)c2C1c1ccccc1 (stereo unspecified)	29*	22	-21	16	16	-2
COc1ccccc1/C=C/C(=O)OCc1nc2ccccc2c(=O)[nH]1	16*	-11	19	12	3	3
Cc1nn(Cc2ccccc2)c(C)c1NC(=O)c1ccc([N+](=O)[O-])cc1[N+](=O)[O-]	25	10	10	9	9	0
CCOc1ccc(C(=O)C(CCC(CN(C)C)C(=O)c2ccc(OCC)cc2)CN(C)C)cc1 (stereo unspecified)	48*	·	·	·	·	9.6*
COc1ccc2c(c1)CCc1sc(NC(=O)c3ccco3)nc1-2	-19	26	27	42	19	-2
Cc1csc(C(=O)O)c1NC(=O)c1ccc(F)cc1	-5	3	6	-4	1	-5
O=C(Nc1ncc(C(F)(F)F)cc1Cl)C1COc2ccccc2O1 (stereo unspecified)	40*	17	15	21	3	-1
O=C(N/N=C/c1cc2c(cc1Cl)OCO2)c1ccncc1	29	1	-3	10	4	0
COc1ccccc1OCCNC(=O)c1ccc(Br)cc1	7	-30	31	-27	-58	-3
Cc1nc(SCC(=O)NCC2CCCO2)c2c(C)c(C)sc2n1 (stereo unspecified)	·	11	18	17	5	13*
CCOC(=O)c1cnc2nc(NCc3ccc(OCc4ccccc4)cc3)[nH]n2c1=O	12	11	0	13	0	1
Cc1cc(Br)ccc1OCCCCN1CCC(C)CC1	56*	-47	12	11	-9	-2
CCOC(=O)Cc1csc(NC(=O)Cc2ccc(Br)cc2)n1	35*	15	26	28	20	1
O=C(COC(=O)c1nc(Cl)ccc1Cl)NC1CCCCCC1	·	28	29	24	6	-1
SMILES	NALP1 yeast inh	tim10-1 inh	NALP3 yeast inh	tim23-1 inh	TIM10 inh	V-ATPase pH
Cc1c(NCc2ccccc2O)c(=O)n(-c2ccccc2)n1C	38*	3	-3	5	-5	-1
Cc1cc(C)cc(N2C(=O)C3C4C=CC(C4)C3C2=O)c1 (stereo unspecified)	38*	5	3	9	-1	2
COc1ccccc1C(=O)C1CCCN(C(=O)C2CCCC2)C1 (stereo unspecified)	0	8	-1	16	13	1
CC(=O)N(C1=C(Cl)C(=O)c2ccccc2C1=O)C1CCCCC1	66*	21	18	27	36	141*
S=C1NC2=C(CCC/C2=C\c2ccc(Cl)cc2)C(c2ccc(Cl)cc2)N1 (stereo unspecified)	40*	35	12	13	22	9
COc1cc(OC)nc(NC(=O)CN2CCN(c3ccc(F)cc3)CC2)n1	8	5	-21	29	-4	-2
Cc1ccc(S(=O)(=O)N2CCCCC2)cc1NC(=O)COc1ccccc1	·	12	-13	4	10	-5
O=C1/C(=C/c2ccccc2)CCCc2ccccc21	57*	20	42	17	29	-5
COc1ccc(OC)c(CCNC(=O)c2sc3nc4n(c(=O)c3c2C)CCC4)c1	8	16	17	18	-2	-3
Cc1ccc(F)cc1NC(=O)COC(=O)c1ccc2ncsc2c1	·	14	17	26	8	-1
Cc1ccc(S(=O)(=O)N2CCN(C(=O)c3ccc4nc[nH]c4c3)CC2)cc1	·	-2	-14	0	12	15*
Cc1ccnc(NC(=O)c2cc(S(=O)(=O)N3CCCCC3)ccc2Cl)c1	40*	28	9	25	2	-4
Oc1c(Cl)cc(Cl)cc1/C=N/Nc1ncc(Br)cn1	3	12	13	-4	-1	-1
CCOc1ccc2nc(N3CCCC(C(=O)N4CCN(CC)CC4)C3)sc2c1 (stereo unspecified)	34*	-1	8	-7	-4	1
COc1ccccc1NC(=O)CCSc1nc(C)cc(C)n1	10	-2	3	19	-16	0
COC(=O)C(NNc1ccccc1C)(NC(=O)c1ccc(F)cc1)C(F)(F)F (stereo unspecified)	12	29	12	34	9	8.7*
CCOC(=O)c1[nH]c2ccc(OC)cc2c1NC(=O)CN1CCSCC1	6	3	-2	10	20	25*
COc1cccc(-n2cc(CNCc3c(C(=O)N(C)C)nc4ccc(Cl)cn34)cn2)c1	16	0	5	14	3	1
O=C1c2ccccc2C(=O)C1Cc1cccc2ccccc12	6	23	24	41	10	289*
Cc1csc2nc(O)c(C(=O)NCC3CCCO3)c(=O)n12 (stereo unspecified)	·	12	41	30	2	1
Cc1cc(C)cc(N(CC(=O)NCC2CCCO2)C(=O)CN2C(=O)COc3ccccc32)c1 (stereo unspecified)	23*	5	13	9	6	-1
C/C=C\C=C/C(=O)Nc1cccc(C2=NOC3(C2)C[C@H](C(N)=O)N(C(=O)c2ccc(OC)cc2)C3)c1 (stereo partly specified)	·	-24	8	-9	7	-1
